FBW7 activator – activators of human E3 ligase FBW7; 650,000 tested, 0.13% active; normalized activity (activation), % at 26.1 µM; Q969H0; AID 1259310; AlphaScreen FBW7–phospho-cyclin E peptide binding, activator screen; in the data active = normalized activity above about 1.9%;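 note: purified mutant Fbw7 with reduced substrate affinity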
Target sequence (Q969H0 whole entry, looked up): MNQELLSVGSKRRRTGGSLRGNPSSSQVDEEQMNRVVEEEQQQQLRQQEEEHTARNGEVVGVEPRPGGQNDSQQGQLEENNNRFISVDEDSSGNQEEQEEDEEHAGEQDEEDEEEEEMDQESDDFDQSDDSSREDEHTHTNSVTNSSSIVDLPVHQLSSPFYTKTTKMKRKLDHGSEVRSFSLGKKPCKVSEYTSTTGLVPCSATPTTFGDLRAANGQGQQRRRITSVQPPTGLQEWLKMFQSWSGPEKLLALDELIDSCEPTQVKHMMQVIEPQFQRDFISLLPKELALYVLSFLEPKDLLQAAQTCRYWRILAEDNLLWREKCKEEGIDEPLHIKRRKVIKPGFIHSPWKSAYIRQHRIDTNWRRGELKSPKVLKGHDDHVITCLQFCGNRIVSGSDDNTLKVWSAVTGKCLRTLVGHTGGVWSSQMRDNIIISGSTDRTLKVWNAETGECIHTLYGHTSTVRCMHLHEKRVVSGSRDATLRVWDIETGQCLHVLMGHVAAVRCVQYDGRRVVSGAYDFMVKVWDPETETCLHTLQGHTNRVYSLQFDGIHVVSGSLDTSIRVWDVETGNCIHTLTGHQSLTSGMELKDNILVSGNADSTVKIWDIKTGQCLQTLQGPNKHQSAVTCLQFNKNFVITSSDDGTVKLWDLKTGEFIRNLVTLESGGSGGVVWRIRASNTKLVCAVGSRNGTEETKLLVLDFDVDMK
GPR151 ag – activates the human receptor GPR151; PathHunter beta-arrestin GPR151 cells, luminescence; activation, % at 11.2 µM; 650,000 tested, 1% active; in the data active = activation above about 4.9%;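 note: 0% = median of compound wells and 100% = cells with positive control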
MITF primary – blocks human microphthalmia-associated transcription factor | O75030 | AlphaScreen MITF homodimerization, bead proximity signal | inhibition, % at 2.6 µM | 650,000 tested, 0.91% active | AID 1259374; in the data active = inhibition above about 50%;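 note: 0% = vehicle wells with protein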
TEAD-YAP block – TEAD-YAP interaction inhibition. HEK-TIYL cells, TEAD-Gal4/YAP UAS-luciferase luminescence. inhibition, % at 9.12 µM. 640,000 tested, 1.4% active. AID 1259422; in the data active = inhibition above about 32%;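 note: 0% = median of test compound wells and 100% = reference inhibitor wells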
The depositor's hits bear a star; ! = repeats disagree. This is a sample that favours compounds with a hit; in the whole collection about 3.5% have one here.

Results for Cc1cc(C(=O)CO/N=C/c2ccco2)c(C)n1Cc1ccco1 ?
FBW7 activator: 0; GPR151 ag: 4; MITF primary: -5; TEAD-YAP block: 53*

How did CC1=CC(C)(C)N(S(=O)(=O)c2ccc(C)cc2)c2cc(C)c(C)cc21 do in these assays?
FBW7 activator: 0; GPR151 ag: 0; MITF primary: -1; TEAD-YAP block: 65*

What do the screens show for `COc1cc(C(=O)N/N=C/c2ccc(O)cc2O)cc(OC)c1OC`?
FBW7 activator: 0; GPR151 ag: 0; MITF primary: 52*; TEAD-YAP block: 55*

What do the screens show for `Cc1cccc(NC(=O)c2cc(Cl)ccc2[N+](=O)[O-])c1`?
FBW7 activator: 0; GPR151 ag: -1; MITF primary: 0; TEAD-YAP block: 45*

What do the screens show for `COc1cc(C(=O)N2c3ccccc3-c3c(ssc3=S)C2(C)C)cc(OC)c1OC`?
FBW7 activator: 0; GPR151 ag: 2; MITF primary: 31; TEAD-YAP block: 61*

Results for Clc1ccc(CN2CCC(c3nc(-c4ccc5c(c4)OCO5)no3)CC2)s1 ?
FBW7 activator: 0; GPR151 ag: -2; MITF primary: 12; TEAD-YAP block: -12

Results for COc1cccc(/C=N/NC(=O)c2ccc(N(C)S(=O)(=O)c3ccccc3)cc2)c1O ?
FBW7 activator: 0; GPR151 ag: 1; MITF primary: 13; TEAD-YAP block: 80*

What do the screens show for `COc1ccc2[nH]c3nc4cc(C)c(C)cc4nc3c2c1`?
FBW7 activator: 0; GPR151 ag: 0; MITF primary: -3; TEAD-YAP block: 43*

What do the screens show for `COCCCNc1ncnc2ccc(Br)cc12`?
FBW7 activator: 0; GPR151 ag: 1; MITF primary: 2; TEAD-YAP block: 29

Results for COc1ccc(-c2cc(C(F)(F)F)nc(S(=O)(=O)CCC(=O)NC(C)C)n2)cc1 ?
FBW7 activator: 0; GPR151 ag: -1; MITF primary: 4; TEAD-YAP block: 0

How did Cc1ccc(CCNC(=O)C2CCC(=O)N2C2CCCCC2)cc1 (stereo not drawn) do in these assays?
FBW7 activator: 0; GPR151 ag: 0; MITF primary: 4; TEAD-YAP block: 2

What do the screens show for `Oc1ccc(CCNc2ccnc(Nc3ccc4ncccc4c3)n2)cc1`?
FBW7 activator: 0; GPR151 ag: 3; MITF primary: -1; TEAD-YAP block: -4

How did CCN(CC)CCNc1nc2cc(OC)c(OC)cc2c2nc(-c3ccccc3)nn12 do in these assays?
FBW7 activator: 0; GPR151 ag: 0; MITF primary: 9; TEAD-YAP block: 54*

What do the screens show for `CCCc1cnc2c(c1SCC(=O)c1ccc(Cl)cc1)c(=O)n(C)c(=O)n2C`?
FBW7 activator: 0; GPR151 ag: -1; MITF primary: -2; TEAD-YAP block: 18

Results for Nc1ccc(N2C(=O)c3ccc(N)cc3C2=O)cc1 ?
FBW7 activator: 0; GPR151 ag: 0; MITF primary: 8; TEAD-YAP block: 34*

How did CCc1c(C)nc2sc(C(=O)c3ccc(Br)cc3)c(N)c2c1C do in these assays?
FBW7 activator: 0; GPR151 ag: 0; MITF primary: -13; TEAD-YAP block: 1

What do the screens show for `CCn1nc(C(=O)Nc2cc(C)nn2-c2nc3ccccc3s2)cc1C`?
FBW7 activator: 0; GPR151 ag: 0; MITF primary: 1; TEAD-YAP block: 13

How did C=CCOc1ccc(/C=C2\SC(=N)N(c3nccs3)C2=O)cc1OCC do in these assays?
FBW7 activator: 0; GPR151 ag: -1; MITF primary: -1; TEAD-YAP block: 36*

How did O=c1oc2cc(Cl)c(O)c(Cl)c2s1 do in these assays?
FBW7 activator: 0; GPR151 ag: -1; MITF primary: 55*; TEAD-YAP block: 14

Results for Cc1cc(C)n(/N=C/c2ccc(F)cc2)c(=O)c1C#N ?
FBW7 activator: 0; GPR151 ag: 1; MITF primary: 15; TEAD-YAP block: 3

Results for CCCNc1nc(Nc2nccc3ccccc23)nc2c1ncn2-c1ccccc1 ?
FBW7 activator: 0; GPR151 ag: 2; MITF primary: -2; TEAD-YAP block: 6

Results for N[C@@H](Cc1ccc(F)cc1)c1nc2ccc(-c3cn[nH]c3)cc2c(=O)[nH]1 ?
FBW7 activator: -1; GPR151 ag: -3; MITF primary: -6; TEAD-YAP block: 85*

Results for Cn1c(/C=C/c2cccc(Oc3ccccc3)c2)c([N+](=O)[O-])c(=O)n(C)c1=O ?
FBW7 activator: 0; GPR151 ag: 1; MITF primary: 5; TEAD-YAP block: 45*

Results for CC(=O)c1cc2c(cc1NS(=O)(=O)c1ccc(C)cc1)OCCO2 ?
FBW7 activator: 0; GPR151 ag: 0; MITF primary: 11; TEAD-YAP block: 37*

Results for CCOc1ccccc1CN1CCc2nnc(CCNC(=O)c3ccoc3)n2CC1 ?
FBW7 activator: 0; GPR151 ag: 1; MITF primary: -14; TEAD-YAP block: -2

How did Cc1cc2c(cc1C)C(c1ccccc1OC(C)C)CC(=O)N2 (stereo not drawn) do in these assays?
FBW7 activator: 0; GPR151 ag: 2; MITF primary: 7; TEAD-YAP block: 55*

Results for Cn1cc(S(=O)(=O)N2CCc3ccccc32)cc1C(=O)N1CCC(C(N)=O)CC1 ?
FBW7 activator: 0; GPR151 ag: -1; MITF primary: 15; TEAD-YAP block: 7

Results for COc1ccc2c(c1)OCC(c1nc3cc(-c4cn[nH]c4)c(F)cc3[nH]1)C2 (stereo not drawn) ?
FBW7 activator: 0; GPR151 ag: 0; MITF primary: -5; TEAD-YAP block: 84*

What do the screens show for `CCCNC(=O)CCC(=O)Nc1ncc(-c2ccc(C)cc2)n1C`?
FBW7 activator: 0; GPR151 ag: -1; MITF primary: -1; TEAD-YAP block: 93*

How did CN1CCN(c2ccc(-c3nc4ccc(C(N)=O)cc4s3)cc2)CC1 do in these assays?
FBW7 activator: 0; GPR151 ag: 0; MITF primary: -1; TEAD-YAP block: 44*

Results for Cc1sc2nc(C)n(C3CCN(C(=O)c4ccncc4)CC3)c(=O)c2c1C ?
FBW7 activator: 0; GPR151 ag: 0; MITF primary: -14; TEAD-YAP block: 40*

Results for Cc1ccc2nc(-c3ccc(NC(=O)/C=C/c4ccccc4)cc3)sc2c1 ?
FBW7 activator: 0; GPR151 ag: 0; MITF primary: 4; TEAD-YAP block: -22

What do the screens show for `COc1cccc(C(=O)N2CCC3(CC2)OCc2cccc(OC)c2O3)c1`?
FBW7 activator: 1; GPR151 ag: 0; MITF primary: 25; TEAD-YAP block: 11

Results for NC(CSC1CC(=O)N(c2ccccc2C(F)(F)F)C1=O)C(=O)O (stereo not drawn) ?
FBW7 activator: 0; GPR151 ag: 2; MITF primary: 1; TEAD-YAP block: 7

How did O=C(c1ccc(S(=O)(=O)c2ccc(Br)cc2)c([N+](=O)[O-])c1)N1CCCC1 do in these assays?
FBW7 activator: 1; GPR151 ag: 0; MITF primary: 15; TEAD-YAP block: 32*
